Screening data deposited in PubChem BioAssay by several laboratories.
LANA-H2A inh: blockers of LANA interaction with H2A/H2B – biochemical, FP readout, HTS, primary screen | inhibition, % (concentration not given with the values) | cell-free LANA-H2A/H2B peptide, fluorescence polarization | 320,000 tested, 0.6% active; in the data active = inhibition mostly above about 10%, no sharp cut-off; inactive = mostly below about 6.7%
PRMT1 inh: PRMT1 methyltransferase inhibitors, primary screen, biochemical, fluorescence polarization. inhibition, % at 2.79 µM. AID 652257, 2013. recombinant PRMT1, activity-based probe fluorescence polarization. Protein arginine N-methyltransferase 1 (Homo sapiens), Q99873. 370,000 tested, 1.3% active;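 active = inhibition above about 21% made by adding two undisclosed values, limit read from the data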
ALR H2O2 inh: inhibitors of human ALR sulfhydryl oxidase, primary screen, biochemical, H2O2 detection, HRP-luminol luminescence, single point. FAD-linked sulfhydryl oxidase ALR (Homo sapiens), P55789. purified ALR, DTT oxidation. inhibition, % (no concentration beside the values). 290,000 tested, 3.8% active;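 active = mean replicate inhibition above about 79%, with every replicate also reaching it, limit read from the data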
Rtt109 HAT inh: inhibitors of C. albicans Rtt109/Vps75 HAT, primary screen, biochemical, ThioGlo CoA-SH fluorescence, plate reader; Histone acetyltransferase RTT109 (Candida albicans (strain SC5314 / ATCC MYA-2876)), …; purified Rtt109/Vps75, 4 h; inhibition, % at 34.9 µM; 330,000 tested, 0.16% active;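 active = inhibition of at least 50% in every replicate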
rCAG binder: binders of r(CAG) RNA repeats, primary screen, biochemical, fluorescence; inhibition, % at 3 µM; r(CAG) RNA repeat, TO-PRO-1 dye displacement fluorescence; 370,000 tested, 1.3% active; AID 651821, 2012;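 active = inhibition above the plate cutoff, the mean of all test compounds on that plate plus 3 SD, cut at about 35% in these data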;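 note: 0% = DMSO alone and 100% = 100 µM mitoxantrone as full dye displacement; higher means more dye released from RNA so lower well fluorescence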
ABHD5-PLIN5 inh: ABHD5-PLIN5 interaction inhibitors, primary screen, cell lysate, split luciferase complementation, luminescence. inhibition, % at 4 µM. Split G. princeps luciferase complementation, 4 h. AID 602281, 2012. 360,000 tested, 0.78% active;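 active = inhibition above the mean inhibition across every tested compound plus 3 SD, cut at about 22% in these data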;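 note: 0% = DMSO only wells and the 100% control is not disclosed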
Numbers without * were called inactive; . = no result given. Compounds with a hit are over-represented: about 5.9% of the library has one in this group of screens.

SMILES	LANA-H2A inh	PRMT1 inh	ALR H2O2 inh	Rtt109 HAT inh	rCAG binder	ABHD5-PLIN5 inh
O=C1NN(c2ccccc2)C(=O)C1=Cc1ccccc1	.	5	.	.	6	-4
COc1cccc(OC(C)CCN2CCC(C(O)(c3ccccc3)c3ccccc3)CC2)c1 (centres undefined)	.	0	.	.	3	.
Cc1nn(CC2CCCCC2)c(N)c1-c1ccccc1	2	-3	98*	1	-3	-1
O=C(O)c1ccc(NS(=O)(=O)c2ccc(Cl)c(C(=O)Nc3ccccc3[N+](=O)[O-])c2)cc1	-1	4	-1	2	1	-4
CC1(C)Cc2ccccc2C(Nn2cnnc2)=N1	9	-1	-4	-4	2	5
COc1cccc(NC(=O)CSc2nnc(Cc3ccc(C)cc3)c(=O)n2N)c1	-5	5	99*	13	4	-6
COC(=O)c1ccccc1COc1cccn2c(N(C)Cc3cccs3)c(C)nc12	.	0	.	.	1	10
Cc1cccc(-c2cccc3[nH]c4c(c23)CCN2C(=O)[C@H]3[C@H](C)ON(C)[C@H]3C[C@@H]42)c1	.	-5	.	.	11	.
CCN1CCN(Cc2ccc(NC(=O)c3ccc(C)c(NC(=O)c4cncc(-c5cccs5)c4)c3)cc2C(F)(F)F)CC1	.	.	.	3	.	26*
COc1cc(C(=O)NC2CCCCN(C(C)C)C2=O)cc(OC)c1OC (centres undefined)	.	0	.	.	1	.
CCCc1nnc(SCC(=O)Nc2ccc(OCC)cc2)n1N	2	0	98*	5	3	1
c1ccc2sc(-c3ccncc3)nc2c1	9	-5	-5	-1	-4	-1
C=CCN1C=CC(=C/C=C(/C#N)C(=O)OCC)C=C1	-49	-59	84*	-4	-83	7
O=S(=O)(c1ccc(NC(=S)N2CCN(c3ccc(O)cc3)CC2)cc1)N1CCOCC1	0	1	99*	2	5	-6
N#Cc1c2n(c3c(=O)n(Cc4ccccc4)cnc13)CCCC2	5	-2	84*	-1	-4	3
O=C(Nc1ccc(-c2n[nH]c(=S)o2)cc1)c1ccccc1Br	1	7	86*	-19	13	-8
Cc1ccc(NC2CCCN(C(=O)CN3C(=O)CSC3=O)C2)cc1C (centres undefined)	2	4	99*	-3	4	-7
COc1ccc(OC)c(N(CC(N)=O)S(=O)(=O)c2ccc(OC)c(OC)c2)c1	2	-1	99*	-5	-3	-9
Cc1ccccc1NC(=O)c1c(C)[nH]c(=S)c(C#N)c1-c1ccc(Cl)cc1	-4	13	10	.	15	-4
CCc1c(C)sc(NC(=O)c2cc(C3CC3)on2)c1C#N	-2	5	94*	3	5	-9
N#CCC[C@H]1CC[C@]2(CCCN(C(=O)C3CCCC3)C2)O1	.	0	.	.	1	.
O=C(C(=O)N1CCC(Cc2ccccc2)CC1)c1ccccc1	.	-3	.	.	0	-11
Cc1cc(C)cc(NS(=O)(=O)c2ccc3c(c2)C(C)(C)C(=O)N3C)c1	11*	-3	-7	-2	-1	5
Cc1ccc(N=Cc2ccc(N(C)C)cc2)cc1	1	-3	-18	-7	-3	0
COc1ccc(-n2c(SCC(=O)Nc3cc(C)c(NC(=O)c4ccccc4)cc3OC)nnc2-c2cccnc2)cc1	.	-3	.	.	8	.
SMILES	LANA-H2A inh	PRMT1 inh	ALR H2O2 inh	Rtt109 HAT inh	rCAG binder	ABHD5-PLIN5 inh
Cc1ccc(C(=O)N2CCN(c3ccccc3O)CC2)cc1S(=O)(=O)N1CCCCC1	6	0	98*	4	1	-12
CC(OC(=O)CCN=C1NS(=O)(=O)c2ccccc21)C(=O)Nc1ccc(N(C)C)cc1 (centres undefined)	7	-3	99*	-8	1	0
CC(C)(C)OC(=O)N1Cc2cc3ccccc3nc2C1	.	-3	.	.	0	2
CC(=O)Nc1ccc(NC(=O)CSc2nc(=O)n(CCCN3CCOCC3)c3c2CCC3)cc1	.	-2	.	.	1	0
CCOC(=O)c1c(CSc2ccsc2)n(C)c2cc(Br)c(O)c(CN(C)C)c12	5	0	97*	12	6	8
COc1cc(/C=C/C(=O)O)ccc1OS(=O)(=O)c1cc(C)ccc1C	-4	0	19	7	22	4
CC(=O)N1CCN(c2ccc(NCc3cccc(C)c3)cc2)CC1	-4	2	99*	3	0	-11
CC(=O)c1ccc(S(=O)(=O)N(C)CCCC(=O)N(C)Cc2c(F)cccc2Cl)cc1	58*	3	-1	3	1	-1
CCS(=O)(=O)c1nn2c(N)c(/C=C3/C=CC(=O)C(OC)=C3)c(=O)nc2s1	-15	2	100*	2	5	1
O=S(=O)(Cc1ccccc1)N(O)c1ccccc1	-3	6	99*	1	-1	-9
Cc1ccc2oc(=O)c(/C=C(\O)c3ccccc3)nc2c1	-1	-6	98*	3	3	-1
C[C@@H]1CN([C@@H](C)CO)C(=O)c2cc(NC(=O)c3ccccc3)ccc2O[C@@H](C)CCCCO[C@@H]1CN(C)Cc1ccc(C(F)(F)F)cc1	.	9	.	.	8	12
O=C(N/N=C/c1c[nH]c2ccccc12)c1ccc(Br)cc1	-1	-3	10	13	7	-1
C[C@@H]1CN(c2ccc(N3CCNC[C@H]3C)cc2C#N)CCN1Cc1ccccc1	.	3	.	.	5	.
CC(=O)Nc1ccc(NC(=O)c2c(C)noc2C)cc1	-1	-2	1	-3	0	-1
Cc1ccc(-c2cc(C(=O)NN=Cc3cc(Br)ccc3O)[nH]n2)cc1C	.	0	.	.	21	.
CC(=O)Nc1ccc(NC(=O)C(C)n2nc(C)c([N+](=O)[O-])c2C)cc1 (centres undefined)	3	-3	-13	0	0	-9
CCN1C(=O)/C(=C2/SC(C)=C(C)N2CC)SC1=S	-3	1	97*	-3	0	4
COC(=O)c1ccc(C2C(C#N)=C(N)Oc3cc(N)ccc32)cc1 (centres undefined)	1	2	97*	-2	-1	8
COC(=O)C[C@H]1CC[C@H]2[C@@H](COc3ccc(NC(=O)Nc4ccccc4)cc3C(=O)N2C)O1	.	1	.	.	1	.
COc1ccccc1CNc1nc(NCc2ccccc2OC)c2sccc2n1	.	-3	.	.	4	3
CCC(c1nnnn1-c1ccc2c(c1)OCCO2)N1CCN(c2cccc(C)c2C)CC1 (centres undefined)	.	2	.	.	7	-6
Cc1ccc(NC(=O)C2CC(=O)n3c(nc4ccccc43)N2)cc1C (centres undefined)	16*	-4	2	1	6	4
CCN(Cc1ccccc1)c1ccc(/C=N/N2CCOCC2)cc1	-6	1	98*	7	-6	-24
